# Experimental data as given in PubChem BioAssay AID485314 (National Center for Advancing Translational Sciences (NCATS), 2010).
# Hit rate of the full screen: of about 340,000 compounds, about 4,500 (1.3%) were called active. Inconclusive results (about 5%) are left out. The list comes from a sample in which actives are over-represented; it also holds similar structures and randomly drawn compounds. A number with no mark means an inactive call. Calls follow the shape of the dose curve; as a rule, active = well fitted inhibition curve with a large enough effect; inconclusive = small, poorly fitted or top-dose-only effect, or another doubt; inactive = no such curve, though single readings can be large or run the other way.
# Target: DNA polymerase beta (Homo sapiens) (UniProt P06746)
# Experiment: qHTS Assay for Inhibitors of DNA Polymerase Beta
# Conditions: Pol beta primer extension/strand displacement, fluorescence kinetic; series mostly up to 114 µM; activity change, negative = inhibition: at the top concentration
# Method in brief: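 Kinetic readout of DNA synthesis with strand displacement by Pol beta. Compound and 10 nM enzyme sit 15 min at room temperature; 50 nM substrate starts the reaction, read immediately and at 10 min.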
# % is scaled to controls: 0 for no effect and ±100 for the full control effect; potency is read from the fitted curve at half-maximal effect.
Compound,"activity change, negative = inhibition [%]",Potency
COc1cccc(/C=N/NC(=O)c2[nH]nc3c2CCc2ccccc2-3)c1O,,8.91 µM (active)
O=C(O)c1ccc(Nc2nc(-c3ccccc3)c3cc(Br)ccc3n2)cc1,29.2,
COc1ccc(CCC(=O)NCCc2csc(-c3ccc(Cl)cc3)n2)cc1,-1.93,
CCn1cc(C(=O)NCc2ccccc2)c(=O)c2cc(S(=O)(=O)N3CCCCC3)ccc21,8.9,
Cc1cc(C(=O)N/N=C/c2ccc(O)c([N+](=O)[O-])c2)c(C)n1-c1ccc(F)cc1,,20 µM (active)
Cc1ccc2nc(/C(C#N)=C/c3ccccc3F)[nH]c2c1,0.138,
Cc1ccc2cc(CN(c3ccc(C)c(C)c3)S(C)(=O)=O)c(=O)[nH]c2c1,-21.3,
COc1ccc(N2CCN(S(=O)(=O)CCNC(=O)C(c3ccccc3)c3ccccc3)CC2)cc1,-0.733,
COc1ccc(CCNc2ncnc3c2cnn3-c2ccc(C)cc2)cc1,6.86,
O=C(COC(=O)CNC(=O)c1ccco1)Nc1ccc(F)cc1,3.11,
COc1ccc(/C=C2/SC(=O)N(CCCCCC(=O)Nc3ccccc3C(=O)O)C2=S)cc1,24.4,
Cc1cc(C)c2oc(C(=O)Nc3ccc(S(=O)(=O)N(C)c4ccccc4)cc3)cc(=O)c2c1,26.5,
Cc1nonc1C(=O)N/N=C/c1ccc(O)cc1,-11.3,
COc1cccc(OCc2nnc3n2N=C(c2ccccc2)C(CC(=O)O)S3)c1 (stereo not drawn),1.71,
O=C(NCc1ccco1)c1cccn2c(=O)c3c4c(sc3nc12)CCCC4,,50.1 µM (active)
O=C(Cn1cc(SCc2ccccc2)c2ccccc21)N1CCCCC1,2.46,
Cc1cnc(C(=O)N2CCCC(C(=O)c3ccc(C(F)(F)F)cc3)C2)cn1 (stereo not drawn),,14.1 µM (active)
O=C1CCCC(O)=C1N=Nc1ccc(S(=O)(=O)N2CCOCC2)cc1,-9.17,
COc1ccc(Cl)cc1NC(=O)c1cccc(N2C(=O)C3CC=CCC3C2=O)c1 (stereo not drawn),28.5,
CCOc1cc(-c2nnc(SCC(=O)NC3CCCC3)nc2-c2ccc(OC)c(OCC)c2)ccc1OC,-29.7,
O=c1/c(=C/c2ccc(CNS(=O)(=O)c3ccccc3)o2)sc2n1CCN=2,,50.1 µM (active)
COCCCNC(=S)N1CCCC(c2nc3cc(C)c(C)cc3[nH]2)C1 (stereo not drawn),,39.8 µM (active)
COc1ccc(S(=O)(=O)NCC(c2ccc(N(C)C)cc2)N2CCCC2)cc1 (stereo not drawn),1.79,

Compound,"activity change, negative = inhibition [%]",Potency
Nc1nc(NCC(=O)O)nc(N2CCCCCC2)c1[N+](=O)[O-],13.4,
COc1cccc(/C=N/Nc2ccc(Cl)nn2)c1,-1.22,
Cc1cccc(C(=O)NCCc2nc3ccccc3n2Cc2ccccc2Cl)c1,6.4,
O=c1nc(N/N=C/c2ccco2)cn[nH]1,,11.2 µM (active)
Cc1ccc(NC(=O)c2ccc3[nH]c(C)cc(=O)c3c2)c(C)c1,-25,
Cc1nn(-c2ccc(N3CCCCC3)nn2)c(C)c1CCC(=O)NCc1ccc(F)cc1,-15.3,
CCCn1c2ccccc2c2cnn(CC(=O)N(C)c3ccccc3CC)c(=O)c21,0.302,
CCc1ccccc1NS(=O)(=O)c1ccc2nc(-c3ccccc3)[nH]c2c1,-33,
Cc1ccc(-n2nc(C)c(C(=O)O)c2-n2cccc2)cc1,,12.6 µM (active)
O=C(CSc1nccn1C1CCCC1)Nc1cc(C(F)(F)F)ccc1Cl,6.31,
CS(=O)(=O)N(CC(=O)NCc1ccco1)c1ccc2c(c1)OCO2,,50.1 µM (active)
CCCCN(C)S(=O)(=O)c1ccc(C(=O)Nc2sc3c(c2C(N)=O)CC(C)(C)NC3(C)C)cc1,-12.5,
Cc1c(C(=O)N2CCCC2)oc2c1-c1nn(CC(=O)NCc3ccc(OC(C)C)cc3)cc1CC2,2.91,
CCOCCn1c(C(C)C)nc2ccccc21,5.17,
CCOC(=O)c1c(NC(=O)CSc2cn(CCNC(=O)c3cccc(C(F)(F)F)c3)c3ccccc23)sc2c1CCC2,1.43,
COc1ccc(/C=C/C(=O)c2ccc(NS(=O)(=O)c3ccc(C)cc3)cc2)cc1O,-14.9,
COc1cc(C(=O)OC2CCOC2=O)c([N+](=O)[O-])cc1OC (stereo not drawn),2.75,
CCN1CCN(c2ncnc3c2cnn3-c2ccc(C)c(C)c2)CC1,2.84,
CC(C)C(c1nnnn1C1CCCCC1)N1CCN(C(=O)c2ccco2)CC1 (stereo not drawn),23.6,
COc1cc(/C=N/NC(=O)c2cc(C)n(-c3ccc(F)cc3)c2C)cc(OC)c1O,-1.21,
Cc1cccc(NC(=O)CN(c2ccc(C(C)C)cc2)S(=O)(=O)c2c(C)nn(C)c2C)c1C,36.1,
Cc1ccc(O)c(/C=N/NC(=O)COc2ccc3c(C)cc(=O)oc3c2)c1,,22.4 µM (active)
O=C(COc1ccc(-n2cnnn2)cc1)Nc1ccccc1Cl,,28.2 µM (active)

Compound,"activity change, negative = inhibition [%]",Potency
CCCOc1ccc(C2c3c(-c4ccccc4O)n[nH]c3C(=O)N2Cc2cccnc2)cc1 (stereo not drawn),-3.35,
Cc1nc2c(c(C)nn2-c2ccccc2)c(C)c1CCC(=O)NCCc1ccc(Cl)cc1,1.97,
O=C(Nc1ccc(S(=O)(=O)N2CCCCC2)cc1)c1cnccn1,-16.3,
CCCCOC(=O)CSc1ncnc2sc3c(c12)CCC(C)C3 (stereo not drawn),19.6,
COc1ccc(-c2nc(SCC(=O)N3CCCCC3C)n[nH]2)cc1 (stereo not drawn),3.44,
O=C(Cc1ccc(Cl)cc1)NC1CCS(=O)(=O)C1 (stereo not drawn),-17.6,
CCn1c2c(c(=O)n3ncc(C(=O)N4CCN(c5ccccc5)CC4)c13)CN(Cc1ccc(OC)cc1)CC2,1.91,
CCc1ccc(NC(=O)N2CCN(C(=O)c3nsc4ccccc34)CC2)cc1,40.9,
CCOc1cc(CNC(=O)c2sc3ncnc(N(C)C4CCCCC4)c3c2C)ccc1OC,-1.77,
CCN(CC)c1ccc(NS(=O)(=O)c2cc(-c3cc(C)no3)ccc2C)c(C)c1,7.48,
NC(=O)c1c(NC(=O)CSc2nnc(-c3ccco3)n2N)sc2c1CCCC2,,39.8 µM (active)
Cc1ccc2nc(-c3ccncc3)cc(C(=O)Nc3ccc4c(c3)OCCO4)c2c1,10.7,
Cc1ccc(OCC(=O)OCc2cc(=O)n3nc(C4CC4)sc3n2)cc1C,35.9,
CS(=O)(=O)c1ccc2c(c1)SC1=NC(=O)/C(=C/c3ccco3)C(=N)N12,,31.6 µM (active)
Cc1cccc2c1-c1sc(C(=O)Nc3ccc(F)cc3F)cc1CO2,-1.64,
O=c1nc2s/c(=C\c3ccco3)c(=O)n2nc1Cc1ccccc1,,14.1 µM (active)
COc1ccc(NC(=O)c2ccco2)cc1NC(=O)COc1ccc(C)c(C)c1,,11.2 µM (active)
CCOc1cccc(CC(=O)N2CCc3c([nH]c4ccccc34)C2c2ccc(OC)cc2)c1OCC (stereo not drawn),-16.3,
COc1cccc(S(=O)(=O)NCc2ccc(C(=O)NCc3ccccn3)cc2)c1,41.3,
Cc1ccsc1/C=N/Nc1ccc(Cl)nn1,6.83,
Cc1nn(Cc2ccccc2)c(Cl)c1C(=O)OC1CCOC1=O (stereo not drawn),-0.814,
O=C(CSc1nnc2scc(-c3ccc(F)cc3)n12)NCc1ccco1,11.6,
